# Measured values taken from paper PMC9911399, “Two distinct binding modes provide the RNA-binding protein RbFox with extraordinary sequence specificity”.
# Numbering of substitutions follows the chain as printed; changes in the protein carry UniProt numbers. Whole data set: some 16,000 sequences, median “ka relative to ugcaugu” near 0.096, cut for the highest 2% near 0.35. Only a selection was taken, and the highest values are over-represented in it overall.
# T1: RBFOX1 RRM RbFoxmut (Fox-RRM*) (Homo sapiens, UniProt Q9NWB1 109-208, R118D;E147R;N151S;E152T)
# T1 sequence: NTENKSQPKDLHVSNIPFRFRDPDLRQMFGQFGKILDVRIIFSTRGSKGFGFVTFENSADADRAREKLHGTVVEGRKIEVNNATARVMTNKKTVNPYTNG
# B1: UCCCUCG (DNA:RNA)
# RNA: GGGAGACCGGAAUUCAGAUUGUCCUCCCUCGUUAAAUCCCGUCGUAGCCACCA
# DNA 1: CAATCTGAATTCCGGTCTCCC
# DNA 2: TGGTGGCTACGACGGGATT
# B2: CAACAUU (DNA:RNA)
# RNA: B1 RNA with U25C, C26A, C27A, U29A, C30U, G31U
# DNA 1: CAATCTGAATTCCGGTCTCCC
# DNA 2: TGGTGGCTACGACGGGATT
# B3: UUGUUCU (DNA:RNA)
# RNA: B1 RNA with C26U, C27G, C28U, G31U
# DNA 1: CAATCTGAATTCCGGTCTCCC
# DNA 2: TGGTGGCTACGACGGGATT
# B4: AGUGUUG (DNA:RNA)
# RNA: B1 RNA with U25A, C26G, C27U, C28G, C30U
# DNA 1: CAATCTGAATTCCGGTCTCCC
# DNA 2: TGGTGGCTACGACGGGATT
# B5: AGUCACC (DNA:RNA)
# RNA: B1 RNA with U25A, C26G, C27U, U29A, G31C
# DNA 1: CAATCTGAATTCCGGTCTCCC
# DNA 2: TGGTGGCTACGACGGGATT
# B6: UGUACCC (DNA:RNA)
# RNA: B1 RNA with C26G, C27U, C28A, U29C, G31C
# DNA 1: CAATCTGAATTCCGGTCTCCC
# DNA 2: TGGTGGCTACGACGGGATT
# B7: GCAGACU (DNA:RNA)
# RNA: B1 RNA with U25G, C27A, C28G, U29A, G31U
# DNA 1: CAATCTGAATTCCGGTCTCCC
# DNA 2: TGGTGGCTACGACGGGATT
# B8: GGUAUUA (DNA:RNA)
# RNA: B1 RNA with U25G, C26G, C27U, C28A, C30U, G31A
# DNA 1: CAATCTGAATTCCGGTCTCCC
# DNA 2: TGGTGGCTACGACGGGATT
# B9: AGUAUGU (DNA:RNA)
# RNA: B1 RNA with U25A, C26G, C27U, C28A, C30G, G31U
# DNA 1: CAATCTGAATTCCGGTCTCCC
# DNA 2: TGGTGGCTACGACGGGATT
# B10: ACGUAUG (DNA:RNA)
# RNA: B1 RNA with U25A, C27G, C28U, U29A, C30U
# DNA 1: CAATCTGAATTCCGGTCTCCC
# DNA 2: TGGTGGCTACGACGGGATT
# B11: GGUAUGU (DNA:RNA)
# RNA: B1 RNA with U25G, C26G, C27U, C28A, C30G, G31U
# DNA 1: CAATCTGAATTCCGGTCTCCC
# DNA 2: TGGTGGCTACGACGGGATT
# B12: GUCGGUA (DNA:RNA)
# RNA: B1 RNA with U25G, C26U, C28G, U29G, C30U, G31A
# DNA 1: CAATCTGAATTCCGGTCTCCC
# DNA 2: TGGTGGCTACGACGGGATT
# B13: ACGUCCC (DNA:RNA)
# RNA: B1 RNA with U25A, C27G, C28U, U29C, G31C
# DNA 1: CAATCTGAATTCCGGTCTCCC
# DNA 2: TGGTGGCTACGACGGGATT
# B14: GGUAUUG (DNA:RNA)
# RNA: B1 RNA with U25G, C26G, C27U, C28A, C30U
# DNA 1: CAATCTGAATTCCGGTCTCCC
# DNA 2: TGGTGGCTACGACGGGATT
# B15: CCCAGUA (DNA:RNA)
# RNA: B1 RNA with U25C, C28A, U29G, C30U, G31A
# DNA 1: CAATCTGAATTCCGGTCTCCC
# DNA 2: TGGTGGCTACGACGGGATT
# B16: CGGUCGU (DNA:RNA)
# RNA: GGGAGACCGGAAUUCAGAUUGUCCCGGUCGUUUAAAUCCCGUCGUAGCCACCA
# DNA 1: CAATCTGAATTCCGGTCTCCC
# DNA 2: TGGTGGCTACGACGGGATT
# B17: GGUCCGU (DNA:RNA)
# RNA: B16 RNA with C25G, G27U, U28C
# DNA 1: CAATCTGAATTCCGGTCTCCC
# DNA 2: TGGTGGCTACGACGGGATT
# B18: ACGUAGC (DNA:RNA)
# RNA: B16 RNA with C25A, G26C, C29A, U31C
# DNA 1: CAATCTGAATTCCGGTCTCCC
# DNA 2: TGGTGGCTACGACGGGATT
# B19: CAGUAUG (DNA:RNA)
# RNA: B16 RNA with G26A, C29A, G30U, U31G
# DNA 1: CAATCTGAATTCCGGTCTCCC
# DNA 2: TGGTGGCTACGACGGGATT
# B20: CUUACUC (DNA:RNA)
# RNA: B16 RNA with G26U, G27U, U28A, G30U, U31C
# DNA 1: CAATCTGAATTCCGGTCTCCC
# DNA 2: TGGTGGCTACGACGGGATT
# B21: AACUUUU (DNA:RNA)
# RNA: B16 RNA with C25A, G26A, G27C, C29U, G30U
# DNA 1: CAATCTGAATTCCGGTCTCCC
# DNA 2: TGGTGGCTACGACGGGATT
# B22: AGUUUGA (DNA:RNA)
# RNA: B16 RNA with C25A, G27U, C29U, U31A
# DNA 1: CAATCTGAATTCCGGTCTCCC
# DNA 2: TGGTGGCTACGACGGGATT
# B23: UCUACAC (DNA:RNA)
# RNA: B1 RNA with C27U, C28A, U29C, C30A, G31C
# DNA 1: CAATCTGAATTCCGGTCTCCC
# DNA 2: TGGTGGCTACGACGGGATT
# B24: CAUCGCC (DNA:RNA)
# RNA: B1 RNA with U25C, C26A, C27U, U29G, G31C
# DNA 1: CAATCTGAATTCCGGTCTCCC
# DNA 2: TGGTGGCTACGACGGGATT
# B25: UACCUUG (DNA:RNA)
# RNA: B1 RNA with C26A, C30U
# DNA 1: CAATCTGAATTCCGGTCTCCC
# DNA 2: TGGTGGCTACGACGGGATT
# B26: UUUAACG (DNA:RNA)
# RNA: B1 RNA with C26U, C27U, C28A, U29A
# DNA 1: CAATCTGAATTCCGGTCTCCC
# DNA 2: TGGTGGCTACGACGGGATT
# B27: GGUCAAC (DNA:RNA)
# RNA: B16 RNA with C25G, G27U, U28C, C29A, G30A, U31C
# DNA 1: CAATCTGAATTCCGGTCTCCC
# DNA 2: TGGTGGCTACGACGGGATT
# B28: AUAUCUA (DNA:RNA)
# RNA: B16 RNA with C25A, G26U, G27A, G30U, U31A
# DNA 1: CAATCTGAATTCCGGTCTCCC
# DNA 2: TGGTGGCTACGACGGGATT
# B29: UAGUAAA (DNA:RNA)
# RNA: B16 RNA with C25U, G26A, C29A, G30A, U31A
# DNA 1: CAATCTGAATTCCGGTCTCCC
# DNA 2: TGGTGGCTACGACGGGATT
# B30: GGGUAGA (DNA:RNA)
# RNA: B16 RNA with C25G, C29A, U31A
# DNA 1: CAATCTGAATTCCGGTCTCCC
# DNA 2: TGGTGGCTACGACGGGATT
# B31: GUUAUGU (DNA:RNA)
# RNA: B16 RNA with C25G, G26U, G27U, U28A, C29U
# DNA 1: CAATCTGAATTCCGGTCTCCC
# DNA 2: TGGTGGCTACGACGGGATT
# B32: GGGUAUG (DNA:RNA)
# RNA: B16 RNA with C25G, C29A, G30U, U31G
# DNA 1: CAATCTGAATTCCGGTCTCCC
# DNA 2: TGGTGGCTACGACGGGATT
# B33: GUAUGUU (DNA:RNA)
# RNA: B16 RNA with C25G, G26U, G27A, C29G, G30U
# DNA 1: CAATCTGAATTCCGGTCTCCC
# DNA 2: TGGTGGCTACGACGGGATT
# B34: UAGUAUC (DNA:RNA)
# RNA: B16 RNA with C25U, G26A, C29A, G30U, U31C
# DNA 1: CAATCTGAATTCCGGTCTCCC
# DNA 2: TGGTGGCTACGACGGGATT
# B35: GGGGGUA (DNA:RNA)
# RNA: B16 RNA with C25G, U28G, C29G, G30U, U31A
# DNA 1: CAATCTGAATTCCGGTCTCCC
# DNA 2: TGGTGGCTACGACGGGATT
# B36: CCAUAUG (DNA:RNA)
# RNA: B16 RNA with G26C, G27A, C29A, G30U, U31G
# DNA 1: CAATCTGAATTCCGGTCTCCC
# DNA 2: TGGTGGCTACGACGGGATT
# B37: GUUUAUG (DNA:RNA)
# RNA: B16 RNA with C25G, G26U, G27U, C29A, G30U, U31G
# DNA 1: CAATCTGAATTCCGGTCTCCC
# DNA 2: TGGTGGCTACGACGGGATT
# B38: UAGUAUG (DNA:RNA)
# RNA: B16 RNA with C25U, G26A, C29A, G30U, U31G
# DNA 1: CAATCTGAATTCCGGTCTCCC
# DNA 2: TGGTGGCTACGACGGGATT
# B39: CCCUAUG (DNA:RNA)
# RNA: B1 RNA with U25C, C28U, U29A, C30U
# DNA 1: CAATCTGAATTCCGGTCTCCC
# DNA 2: TGGTGGCTACGACGGGATT
# B40: CCGUAUG (DNA:RNA)
# RNA: B16 RNA with G26C, C29A, G30U, U31G
# DNA 1: CAATCTGAATTCCGGTCTCCC
# DNA 2: TGGTGGCTACGACGGGATT
# Biological target: T1, RBFOX1 RRM RbFoxmut (Fox-RRM*)
# Assay: EMSA; HiTS-Eq, 1 nM pool, 10 min; buffer printed only for the single-RNA assays: 10 mM Tris pH 7.5, 150 mM NaCl, 3.4 mM EDTA, 0.001% NP-40, 30 C
# Details: tags: His6 N-terminal (pET28a); label: 5' 32P
# Summary of the method: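 These values rest on relative association constants, computed from read-count changes of each RNA species versus the control reaction and normalised to the cognate motif. Reads came from free RNA recovered by 8% native PAGE after purified RbFox RRM (wild type or mutant) at increasing concentrations was equilibrated for 10 min in 50 µL with 1 nM of a 5′-radiolabelled pool with 7 randomized nucleotides and DNA-annealed flanks.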
row,Binder,binding signal
1,B1,0.133 KA relative to UGCAUGU
2,B2,0.0738 KA relative to UGCAUGU
3,B3,0.113 KA relative to UGCAUGU
4,B4,0.186 KA relative to UGCAUGU
5,B5,0.0525 KA relative to UGCAUGU
6,B6,0.0834 KA relative to UGCAUGU
7,B7,0.0704 KA relative to UGCAUGU
8,B8,0.107 KA relative to UGCAUGU
9,B9,0.351 KA relative to UGCAUGU
10,B10,0.385 KA relative to UGCAUGU
11,B11,0.662 KA relative to UGCAUGU
12,B12,0.2 KA relative to UGCAUGU
13,B13,0.056 KA relative to UGCAUGU
14,B14,0.466 KA relative to UGCAUGU
15,B15,0.116 KA relative to UGCAUGU
16,B16,0.104 KA relative to UGCAUGU
17,B17,0.136 KA relative to UGCAUGU
18,B18,0.122 KA relative to UGCAUGU
19,B19,0.566 KA relative to UGCAUGU
20,B20,0.0513 KA relative to UGCAUGU

row,Binder,binding signal
1,B21,0.0643 KA relative to UGCAUGU
2,B22,0.169 KA relative to UGCAUGU
3,B23,0.0553 KA relative to UGCAUGU
4,B24,0.125 KA relative to UGCAUGU
5,B25,0.1 KA relative to UGCAUGU
6,B26,0.112 KA relative to UGCAUGU
7,B27,0.052 KA relative to UGCAUGU
8,B28,0.124 KA relative to UGCAUGU
9,B29,0.117 KA relative to UGCAUGU
10,B30,0.134 KA relative to UGCAUGU
11,B31,0.268 KA relative to UGCAUGU
12,B32,0.93 KA relative to UGCAUGU
13,B33,0.497 KA relative to UGCAUGU
14,B34,0.183 KA relative to UGCAUGU
15,B35,0.137 KA relative to UGCAUGU
16,B36,0.123 KA relative to UGCAUGU
17,B37,0.172 KA relative to UGCAUGU
18,B38,0.674 KA relative to UGCAUGU
19,B39,0.101 KA relative to UGCAUGU
20,B40,0.534 KA relative to UGCAUGU
